Only some compounds are listed: those with a hit (about 2.3% of all), similar ones and a draw of the others.
A549 tox: kills or reduces viability of A549 cells in Nrf2 counter-screen; A549 ARE-Fluc cells, CellTiter-Fluor viability, 18-24 h; Potency, µM (highest dose often 46 µM), without a hit: at the highest dose activity change, negative = cytotoxicity, hits mostly inhibitors; 0.16% of 390,000 active; AID 504648; note: potency is the fitted concentration of half-maximal effect; % is set by controls: 0 for no effect and ±100 for the full control effect
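A549 ARE_Fluc cells in 5% FBS OPTI-MEM were exposed to compounds in concentration-response for 18-24 h at 37 deg C. Viability was read by CellTiter-Fluor fluorescence (Ex 405/Em 525) after 30 min, before the luciferase read.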
IL2 activator: activates IL-2 in a cell-based reporter assay; AID 652025; 0.065% of 360,000 active; activation, % (series mostly up to about 46 µM); IL-2 activation reporter assay, cell-based qHTS; stimulated with anti-CD3/CD4/CD28 beads; in transgenic mouse T cells; in the data active = activation above about 50%; inconclusive = mostly about 30% to 49%; note: 0% is about no effect
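First, unstimulated transgenic mouse T cells were exposed to compound for 60 min. Next, anti-CD3/anti-CD4-coated beads with anti-CD28 were added. Finally, after 18 h at 37 degrees C, EGFP and DsRed were imaged.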
Nrf2 activator: Nrf2 pathway activation. AID 624171. 0.31% of 410,000 active. AREc32 ARE-luciferase reporter (MCF7-derived line), luminescence, 24 h. Potency, µM (highest dose often 46.1 µM), inactives show at the top dose activation, most hits filed as activators; note: potency is the fitted concentration of half-maximal effect; % of control where 0% means no effect; nearly all actives have a fitted effect of over 65% in size
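AREc32_Fluc, 1000 cells/well, OPTI-MEM + 5% FBS, o/n 37 deg C 5% CO2; 23 nL cpd by pin tool, 24 hr; Steady-Glo 30 min RT, luminescence.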
Nrf2 block: Nrf2 pathway inhibition; A549 ARE-Fluc reporter, luciferase luminescence, 18-24 h; Potency, µM (titrated, usually from 46 µM), without a hit: at the top dose activity change, negative = inhibition, most hits filed as inhibitors; AID 504444; 2.1% of 360,000 active; note: potency is the fitted concentration of half-maximal effect; % is set by controls: 0 for no effect and ±100 for the full control effect; nearly all actives have a fitted effect of over 60% in size
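Quantitative HTS in A549 cells stably bearing an antioxidant response element-firefly luciferase construct. Inhibition of Nrf2-driven transcription was scored by luminescence after 18-24 h of compound exposure at 37 °C.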
Starred values were filed as active, the others as inactive; ? = inconclusive; / = no result shown; ! = a repeat was not active; [ ] = another dose, or the depositor's remark. Unless noted, calls come from the whole dose curve; as a rule, active = well fitted curve in the direction sought with a large enough effect; inconclusive = small, poorly fitted or top-dose-only effect, or another doubt; inactive = no such curve, though single readings can be large; an effect the other way counts as inactive or inconclusive.

SMILES	A549 tox	IL2 activator	Nrf2 activator	Nrf2 block
O=C(Nc1ccc([N+](=O)[O-])cc1)C(Cc1ccccc1)N1C(=O)c2cccc3cccc(c23)C1=O (stereo not given)	-7.6%	159.6*	3.4%[9.22 µM]	-19.7%
OCC1OC(n2ccc3c(NO)ncnc32)C(O)C1O (stereo not given)	2.06µM*	-1.5	-1.8%	?
O=C(COc1ccc2c(-c3ccccc3)cc(=O)oc2c1)Nc1ccc(CCO)cc1	-8.7%	-0.1	3.1%	10.3µM*
CC1CCN(S(=O)(=O)c2ccc3c4c2CC(=O)N4CC(C)S3)CC1 (stereo not given)	-8.3%	-0.6	9.6%	20.6µM*
CCOC(=O)c1c(Nc2ccc(C)c(C)c2)nnc(-c2ccccc2)c1-c1ccccc1	-0.6%	/	1.1%	-18.1%
COc1cccc(NC(=S)NCCC(c2ccccc2)c2ccccc2)c1	9.4%	-0.4	1.2%	/
c1ccc(CN2CCN(c3nc(-c4ccccc4)nc(-n4ccnc4)n3)CC2)cc1	-29.6%	-1.1	-0.3%	14.6µM*
CCc1ccc(-n2nc(C)c3c(C)cc(=O)n(CC(=O)Nc4ccccc4C(=O)OC)c32)cc1	-15.6%	/	-0.3%	1.0%
CCOc1ccccc1-c1nc(C(N)=O)c2c(n1)n(-c1ccc3c(c1)OCO3)c(=O)n2C	3.3%	/	-0.9%	/
Cc1c2cnn(-c3ccccc3)c(=O)c2c(C)n1CCCC(=O)Nc1cccc(F)c1	-11.3%	/	5.9%	?
COc1ccc(-c2nc3scc(CCNS(=O)(=O)c4c(C)cc(C)cc4C)n3n2)cc1OC	-9.3%	/	2.9%	/
CCOc1cccc2sc(=NC(=O)c3ccco3)n(CC(=O)OC)c12	-8.5%	-3.4	14.9%	-3.7%
Oc1c(Br)cc(Br)cc1-c1nc2ccccc2s1	-0.2%	/	?	10.8%
Nc1nc(-c2ccccn2)nc(N)c1Cc1ccc(Cl)cc1Cl	?	-0.5	6.5%	6.51µM*
O=C(OCC(=O)N1N=C(c2ccc(Cl)cc2)CC1c1ccco1)c1cccnc1 (stereo not given)	10.5%	-0.4	20µM*	?
CCC(=O)N1c2ccccc2CC1C(=O)NCc1cccc(C)c1 (stereo not given)	5.1%	/	-0.7%	/
COc1cc2c(=O)c(C(=O)c3ccc(C)c(C)c3)cn(Cc3ccccc3)c2cc1OC	-10.2%	/	0.3%	20.0%
Cc1cc2c(s1)c1cnn(Cc3c(Cl)ccc(C)c3F)c(=O)c1n2C	-0.9%	/	/	2.6%
Cc1c(Cl)cccc1NC(=O)Nc1ccc2snnc2c1	?	/	-1.1%	20.6µM*
COc1ccc(NS(=O)(=O)c2ccc(N3CCCCS3(=O)=O)cc2)cc1Cl	-5.2%	/	0.1%	/
COc1ccc(C)cc1NC(=O)c1cccc(-c2ccc(OC(C)=O)cc2)c1	-23.9%	-4.4	3.7%	16.4µM*
CC(=O)c1ccc(NC(=O)Cn2cc(S(=O)(=O)Cc3ccccc3Cl)c3ccccc32)cc1	-4.2%	/	3.0%	?
COc1cc(/C=C/C(=O)c2ccc3c(c2)OCCO3)cc(Br)c1OCC(=O)N(C)C	?	2.5	?	20.6µM*
CCC(C(=O)NCCc1ccc(SC)cc1)n1nc(C)c2c(C)n(-c3ccc(C)cc3)nc2c1=O (stereo not given)	-12.5%	/	0.2%	-100.3%
CCc1cccc(CC)c1NC(=O)C(CC)n1nc(C)n2c(cc3cc(C)ccc32)c1=O (stereo not given)	-3.1%	/	-1.0%	?
SMILES	A549 tox	IL2 activator	Nrf2 activator	Nrf2 block
Cc1ccsc1/C=N/NC(=O)C(O)c1ccccc1 (stereo not given)	-2.7%	-0.6	0.1%	0.7%
COc1ccc(NC(=O)c2c(NC(=O)C(F)(F)F)sc3c2CCCCC3)cc1	?	/	7.5%	1.84µM*
COC(=O)/C(C#N)=C/c1c(N2CCN(c3ccccc3)CC2)nc2ccccn2c1=O	-10.1%	0.0	9.6%	25.6%
Cc1ccc2c(=O)cc(C(=O)Nc3nc4ccc(Cl)cc4s3)oc2c1C	0.0%	/	0.7%	21.8%
CCc1ccc(NC(=O)c2ccc3c(c2)N(Cc2ccc(C)cc2)CCS3)cc1	-2.3%	/	5.7%	?
O=S(=O)(NCc1cccs1)c1ccc(Br)cc1	4.9%	0.6	-0.7%	-3.5%
Cc1cccc(Cc2c(C)nc3c(-c4ccccc4)c(C)[nH]n3c2=O)c1	?	/	0.5%	5.8µM*
O=C(CCc1ccncc1)NC1CCCc2c1cnn2-c1ccc(F)cc1F (stereo not given)	-9.6%	-2.7	-0.5%	8.2µM*
Cc1cc(=O)n2cc(-c3ccccc3)nc2[nH]1	7.5%	-1.6	-0.3%	6.2%
CC(SC1=NS(=O)(=O)c2ccccc21)C(=O)O (stereo not given)	-2.2%	/	/	23.1%
O=C(Nc1ccc(F)cc1)c1nc(S(=O)(=O)Cc2ccccc2)ncc1Cl	?	-3.9	?	?
CCN(CC)S(=O)(=O)c1cccc(S(=O)(=O)c2cccc(S(=O)(=O)N(CC)CC)c2)c1	1.0%	-2.1	-0.3%	9.2µM*
COc1cccc(C2c3c(ncn(-c4ccccc4C(C)(C)C)c3=N)Oc3ccc4ccccc4c32)c1 (stereo not given)	-5.2%	/	/	-1.5%
c1csc(-c2nc(-c3ccc(-c4ccon4)s3)no2)c1	2.4%	-0.3	5.62µM*	?
Cc1oc(-c2ccccc2F)nc1CSCC(=O)NC1CCCC1	-0.1%	-3.2	0.3%	18.4µM*
CCN(C(=O)c1cc2cc(Br)cc(OC)c2oc1=O)c1ccccc1	-0.1%	/	-1.2%	-13.1%
CCN(CC)CCC(c1cc(OC)c(OC)c(OC)c1)c1c(OC)cc(OC)c2ccc(=O)oc12 (stereo not given)	14.6µM*!	-0.5	9.9%	9.6%
CCSc1nnc(NC(=O)C(CC)(C(F)(F)F)C(F)(F)F)s1	?	4.0	3.0%	14.6µM*
COc1ccc(NC(=O)c2ccc(COCC(F)(F)C(F)F)cc2)cc1OC	-4.5%	-0.7	0.5%	-21.8%
Cc1ccc(-n2nc3c4c(cccc4c2=O)-c2ccccc2-3)cc1	16.4µM*	3.0	5.0%	?
COc1ccc(S(=O)(=O)Nc2cc3c(cc2NCc2ccccc2)n(C)c(=O)n3C)cc1	-3.6%	/	11.2µM*	-8.6%
CCOC(=O)C1CCCN(c2c(C(=O)c3ccc(C)cc3)cnc3ccc(OCC)cc23)C1 (stereo not given)	?	/	0.3%	23.1µM*
Cn1ccc2cc(S(=O)(=O)N3CCCN(C(=O)Nc4ccc(Br)cc4)CC3)ccc21	-1.4%	/	4.3%	/
C=CCN1C(=O)CSc2ccc(C(=O)NCc3ccco3)cc21	7.2%	-1.3	6.1%	15.6%
CCCC[n+]1ccn(C2=C([O-])c3ccccc3C(=O)/C2=N\S(=O)(=O)c2ccccc2)c1	?	1.5	-2.5%	20µM*
SMILES	A549 tox	IL2 activator	Nrf2 activator	Nrf2 block
Cc1cc(S(=O)(=O)N2CCN(Cc3noc(CCC(=O)N4CCCCC4)n3)CC2)ccc1F	-0.4%	/	2.7%	-8.1%
CN(C(=O)COC(=O)c1ccc([N+](=O)[O-])cc1N)c1ccccc1	0.4%	77.3*	2.7%	9.6%
O=C(N/N=C/c1sc(N2CCOCC2)nc1-c1ccccc1)c1ccccc1O	23.1µM*	-0.8	-0.2%	16.4µM*
COc1ccc(NC(=O)C#Cc2ccccc2)cc1	-10.9%	0.0	14.1µM*	-26.7%
CCOc1ccc(NC(=O)CN(C)C(=O)CCc2ccccc2Cl)cc1OCC	-0.2%	-4.1	-0.4%	3.0%
Cc1noc(C)c1CSc1nc2ccccc2nc1NS(=O)(=O)c1ccc(Cl)cc1	?	-0.4	0.3%	9.2µM*

Assay outcomes deposited in PubChem by National Center for Advancing Translational Sciences (NCATS).
